This is a sample that favours compounds with a hit; in the whole collection about 4.4% have one here.
HPGD block = blocks human HPGD enzyme activity; purified HPGD, NADH fluorescence kinetic, PGE2 substrate; Potency, µM, for inactives: at the top dose activity change, negative = inhibition, actives largely listed as inhibitors; 150,000 tested, 4.3% active; active = well fitted inhibition curve with a large enough effect, not every such curve was filed as active; inconclusive = small, poorly fitted or top-dose-only effect, or another doubt; inactive = no such curve, though single readings can be large or run the other way
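NADH formation kinetics: reaction with 30 uM PGE2 and 1 mM NAD+ (final), 20 nM enzyme, Tris-HCl pH 8 with Tween 20, after 15 min compound preincubation at room temperature. Fluorescence change, last versus first of five reads.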
p53ts 39C kill = kills p53ts cells at the nonpermissive temperature; H1299-p53A138V viability at 39C, ATP luminescence, 24 h; 130,000 tested, 1.5% active; Potency, µM (doses to about 46.1 µM), for inactives: at the top dose activity change, negative = cell killing, usual class: cytotoxic; also: nearly all actives have a fitted effect of over 55% in size
12-hLO inh = 12-hLO (ALOX12) enzyme inhibition | P18054 | purified 12-hLO, xylenol orange hydroperoxide absorbance | Potency, µM (series often up to 57.1 µM), for inactives: top-dose activity change, negative = inhibition, most hits filed as inhibitors | 150,000 tested, 0.12% active | AID 1452; also: nearly all actives have a fitted effect of over 55% in size
Target sequence (P18054 whole entry, looked up): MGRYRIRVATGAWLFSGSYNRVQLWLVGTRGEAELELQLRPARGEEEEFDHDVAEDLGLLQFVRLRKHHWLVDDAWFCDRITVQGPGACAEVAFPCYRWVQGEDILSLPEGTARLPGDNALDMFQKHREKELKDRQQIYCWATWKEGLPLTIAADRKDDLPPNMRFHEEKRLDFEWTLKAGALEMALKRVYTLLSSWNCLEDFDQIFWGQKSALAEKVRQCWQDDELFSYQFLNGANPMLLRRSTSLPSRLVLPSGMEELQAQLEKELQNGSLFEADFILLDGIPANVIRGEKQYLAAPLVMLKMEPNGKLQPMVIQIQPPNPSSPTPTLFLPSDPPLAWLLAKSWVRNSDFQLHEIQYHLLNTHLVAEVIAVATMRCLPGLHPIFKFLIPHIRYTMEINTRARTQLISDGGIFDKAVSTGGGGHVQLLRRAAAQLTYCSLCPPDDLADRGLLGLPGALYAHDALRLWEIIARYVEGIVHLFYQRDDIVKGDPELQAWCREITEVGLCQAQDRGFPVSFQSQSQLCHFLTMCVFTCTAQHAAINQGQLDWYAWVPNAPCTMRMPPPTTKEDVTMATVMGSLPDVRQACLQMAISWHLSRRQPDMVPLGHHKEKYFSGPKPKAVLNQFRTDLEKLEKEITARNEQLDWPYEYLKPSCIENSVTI
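Purified human 12hLO (150 nM final) was preincubated with compounds for 15 min at room temperature in 25 mM Hepes pH 7.0, 0.01% Triton X-100, then reacted with 40 uM arachidonic acid for 30 min. Hydroperoxide was detected with ferrous iron/xylenol orange.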
p53ts 32C kill = cytotoxicity in p53ts cells at permissive temperature | H1299-p53A138V at 32C, ATP luminescence viability, 24 h | Potency, µM (doses to about 46.1 µM), without a hit: at the highest dose activity change, negative = cytotoxicity, hits mostly cytotoxic | 130,000 tested, 0.93% active | AID 924;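 also: 0% = DMSO and -100% = full killing by reference compound; nearly all actives have a fitted effect of over 55% in size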
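ATP-content luminescence (ATPlite) read-out after 24 h compound exposure at 32C in H1299-p53A138V cells (600/well). Tested up to 46 uM. Normalized to DMSO (0%) and 100 uM tamoxifen (100% killing); Hill-fit AC50.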
Numbers without * were called inactive; ? = inconclusive; . = not tested or not shown; [ ] = remark or other dose. Unless noted, calls follow the shape of the dose curve; as a rule, active = well fitted curve in the direction sought with a large enough effect; inconclusive = small, poorly fitted or top-dose-only effect, or another doubt; inactive = no such curve, though single readings can be large; an effect the other way counts as inactive or inconclusive. Unless noted, % is scaled to controls: 0 for no effect and ±100 for the full control effect; potency is read from the fitted curve at half-maximal effect.

SMILES	HPGD block	p53ts 39C kill	12-hLO inh	p53ts 32C kill
O=C(CCCC(=O)NCC1CCCO1)NCC1CCCO1 (stereo unspecified)	-1.0%	-2.8%	-3.7%	4.7%
Cc1cccc(OCCn2c(S(=O)(=O)O)nc3ccccc32)c1	-6.4%	.	-1.5%	.
O=C(Cc1ccccc1)NCCSCc1ccc(Cl)cc1	31.6µM*	.	-6.5%	.
CCCCNC(=O)C(CC)Sc1nc2ccccc2c(=O)n1Cc1ccco1 (stereo unspecified)	.	0.6%	.	0.1%
O=C(NC(=S)N1CCCc2ccccc21)c1ccccc1	-9.7%	.	-0.3%	.
O=C(O)Cc1ccc(C(=O)c2cccs2)s1	12.6µM*	0.9%	-10.1%	1.0%
Cc1ccccc1Nc1c(-c2ccc(N3CCOCC3)cc2)nc2ccc(Cl)cn12	.	10µM*	.	?
CCCCCCCC/C=C\CCCCCCCC(=O)NCc1ccc(O)c(OC)c1	?	31.6µM*	-10.4%	?
O=C(c1sc(N2CCOCC2)nc1-c1ccccc1)N1CCCCC1	0.0%	-5.8%	-1.5%	9.4%
CCOC(=O)CSc1nc2c(c(=O)[nH]c(=O)n2C)n1CCc1ccccc1	-11.8%	-6.2%	3.1%	-2.4%
CC(=O)Nc1ccc(-c2nnc3n(Cc4ccc(C)cc4)c(=O)c4ccccc4n23)cc1	.	34.1%	.	10.9%
COc1ccccc1-c1cc(C(=O)N2CCCCC2C)no1 (stereo unspecified)	.	-4.9%	.	10.9%
O=C(c1ccc(Cl)cc1)N1CCC(O)(CSc2ccc(Cl)cc2)CC1	-10.9%	.	-22.4%	.
CN(C)/C=C(/C#N)C(=O)c1cccc(Oc2ccc(C(C)(C)C)cc2)c1	22.4µM*	.	14.4%	.
N[C@H](CCC(=O)N[C@H](CSN=O)C(=O)NCC(=O)O)C(=O)O	11.2µM*	-2.2%	-14.1%	-2.5%
CCc1cccc(NC(=O)C(c2ccccc2)N2Cc3ccccc3C2=O)c1 (stereo unspecified)	.	.	.	1.2%
O=C(NNC(=S)NC1CCCCC1)c1cccs1	-26.4%	.	2.7%	.
Cc1ccc(C(C[N+](=O)[O-])c2c(C)[nH]n(-c3ccccc3)c2=O)cc1 (stereo unspecified)	-20.6%	.	-6.4%	.
CCC(=O)N1CCc2cc(Br)cc(S(=O)(=O)N(CC)Cc3ccccc3)c21	.	-15.8%	.	0.9%
Clc1ccc(-c2nnc(SCc3nc4ccccc4[nH]3)o2)c(Cl)c1	-18.3%	-8.0%	-1.3%	1.5%
O=C(NCC1CCCO1)c1ccc(COc2ccc(F)cc2)o1 (stereo unspecified)	25.1µM*	3.0%	-9.4%	-2.8%
COc1ccc(-c2nnc(SCc3nnc(-c4ccccc4)o3)n2-c2ccccc2)cc1	7.94µM*	-10.6%	2.3%	-12.1%
CC(=O)NCCNc1ncnc2ccc(-c3ccc(C(=O)N(C)C)cc3)cc12	?	-0.1%	7.5%	2.5%
CCn1c(NC(C)=O)nc2ccccc21	-5.9%	26.0%	2.4%	6.0%
CCOc1ccc(C(=O)NCC2CCCO2)cc1 (stereo unspecified)	15.8µM*	2.6%	-4.2%	-8.9%
SMILES	HPGD block	p53ts 39C kill	12-hLO inh	p53ts 32C kill
CC1Cc2cc(S(=O)(=O)CCC(=O)Nc3cccc(F)c3)ccc2N1C(=O)C1CC1 (stereo unspecified)	.	-9.3%	.	9.3%
COc1ccc(Cl)cc1NC(=O)CCCn1c(C)c2cnn(-c3ccccc3)c(=O)c2c1C	.	-9.2%	.	-4.4%
CC(=O)OCCCNc1cc(SCc2ccco2)c2nonc2c1[N+](=O)[O-]	7.94µM*	.	-9.6%	.
COc1cccc(CNC(=O)c2cc(C)nc3c2c(C)nn3-c2ccc(C)cc2)c1	.	9.3%	.	3.2%
O=C(COc1ccc(Cl)cc1)N1CCCC1	-9.9%	6.1%	0.8%	-10.2%
O=c1cc(CSc2nnc(Nc3ccccc3)s2)nc2sccn12	17.8µM*	.	-0.8%	.
C[N@+]1(CCC(=O)c2ccccc2)CC[C@H]2CC[C@H](C2)C1	-4.9%	-5.1%[9.22 µM]	-2.0%[11.4 µM]	-0.9%[9.22 µM]
CCC(OC(=O)c1nsc(Cl)c1Cl)C(=O)NCc1cccs1 (stereo unspecified)	25.1µM*	0.0%	4.1%	4.6%
O=C(/C=C/c1ccccc1)NCCSCc1ccccc1Cl	10µM*	.	-0.8%	.
O=S(=O)(NCC(c1ccccc1)N1CCc2ccccc21)c1ccc(Cl)cc1 (stereo unspecified)	.	25.1µM*	.	17.1%
CCN(CC)S(=O)(=O)c1ccc(NC(=O)[C@H](CSCc2ccccc2)N2Cc3ccccc3C2=O)cc1	.	?	.	4.1%
CCOc1ccc(NC(=O)c2ccco2)cc1	-4.5%	10µM*	-3.9%	10µM*
Cc1c(NC(=O)c2ccccc2F)cccc1-c1nc2cccnc2s1	.	15.3%	.	4.7%
Cc1ccnc(NS(=O)(=O)c2ccc(NC(=O)C(C)(C)Oc3ccc(Cl)cc3)cc2)n1	.	2.2%	.	-13.5%
Fc1ccc(CSc2nc3ccccc3[nH]2)c2ccccc12	?	.	-3.9%	.
CCOC(=O)N/N=C/c1ccc(OCCSc2ccc(Cl)cc2)c(OCC)c1	15.8µM*	.	-1.4%	.
COc1ccc2[nH]c(-c3ccccc3)c(CCNC(C)=O)c2c1	?	-16.1%	-0.5%	4.9%
CC1=NN(Cc2ccccc2)C(=O)C1	-10.4%	.	-3.0%	.
CS(=O)(=O)Nc1cccc(-c2ccc3ncnc(NCc4cccnc4)c3c2)c1	25.1µM*	12.3%	1.8%	-5.4%
CC1(OC(=O)c2ccco2)C(=O)C2=COC(C3CC3)=CC2=C(Br)C1=O (stereo unspecified)	-7.5%	.	0.7%	.
Cc1cc(C)nc(Sc2nc(C)nc3c2oc2ccccc23)n1	31.6µM*	?	1.2%	7.3%
c1ccc(Cn2ncc3c(N4CCCCC4)ncnc32)cc1	-11.3%	4.3%	-5.5%	-1.9%
CN(CCc1ccc(Cl)c(Cl)c1)CCN1CCCCCC1	1.2%	15.8µM*	-2.4%	?
Brc1cc2[nH]cnc2c2ccccc12	22.4µM*	3.2%	1.7%	8.4%
Clc1ccc(N=c2ssnc2Cl)cc1	1.78µM*	-3.9%	?	-19.1%
SMILES	HPGD block	p53ts 39C kill	12-hLO inh	p53ts 32C kill
O=C(NC1CCCC1)c1cc(-c2cccs2)on1	12.6µM*	-27.5%	-3.7%	?
CN1CCN(C(=O)c2ccccc2N(Cc2ccccc2)S(=O)(=O)c2ccccc2)CC1	-7.7%	-2.6%	4.9%	-19.9%
Cc1ccc(NC(=O)CSc2nc(-c3ccco3)cc(C(F)(F)F)n2)cc1	.	?	.	-25.8%
COc1cccc(C(=O)N2CCc3cc(OC)c(OC)cc3C2COc2ccc3c(C)cc(=O)oc3c2)c1 (stereo unspecified)	.	?	.	1.6%
CN(C)CCCNc1cc(N2CCN(C3CCCCC3)CC2)c2noc3c2c1C(=O)c1ccccc1-3	.	20µM*	.	-12.0%
C=C(C)COc1ccc(-c2ncncc2Oc2ccc(OC)cc2)c(O)c1	17.8µM*	-0.5%	-20.0%	0.2%
Nc1[nH]c(=S)[nH]c(=O)c1N=Nc1c(Br)cc(S(N)(=O)=O)cc1Br	-8.7%	9.1%[9.22 µM]	1.2%[11.4 µM]	3.6%[9.22 µM]
O=C(c1cccc([N+](=O)[O-])c1)N1CCN(CCc2ccncc2)CC1	.	-3.0%	.	-6.6%
O=C(Nc1ccc2oc(-c3cccc(Cl)c3Cl)nc2c1)c1cccc(Br)c1	.	10µM*	.	?
